Measured values: PubChem BioAssay (NCATS)
Several values for one entry are separate records, joined by “and”; a condition that tells them apart may be missing. Equal values may be shown once. Records with an inconclusive call do not appear. Activity calls are given as the source filed them. Calls come from the whole dose curve; as a rule, active = well fitted activation curve with a large enough effect; inconclusive = small, poorly fitted or top-dose-only effect; inactive = no such curve, though single readings can be large or run the other way. Positions of bridges follow the written chain, without caps; N, C: chain ends. Non-standard residues stand in square brackets, D forms with d. Residues, ends and D or L forms follow the SMILES beside them. hArg = N=C(N)NCCCC[C@H](N)C(=O)O; Mpa = O=C(O)CCS

Biological target: Cellular tumor antigen p53 (Homo sapiens) (UniProt P04637)
Sequence (P04637 whole entry, looked up): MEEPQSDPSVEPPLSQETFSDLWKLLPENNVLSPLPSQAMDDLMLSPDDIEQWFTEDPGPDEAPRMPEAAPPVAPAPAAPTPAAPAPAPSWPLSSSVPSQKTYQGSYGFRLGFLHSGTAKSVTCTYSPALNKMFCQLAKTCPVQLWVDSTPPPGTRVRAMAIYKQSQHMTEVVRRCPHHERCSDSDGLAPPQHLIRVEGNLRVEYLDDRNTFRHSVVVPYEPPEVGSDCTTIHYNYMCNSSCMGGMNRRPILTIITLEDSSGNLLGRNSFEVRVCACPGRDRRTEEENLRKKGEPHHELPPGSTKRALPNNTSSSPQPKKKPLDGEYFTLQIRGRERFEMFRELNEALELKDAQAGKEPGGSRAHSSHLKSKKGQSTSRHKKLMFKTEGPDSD
Experiment: Primary qHTS for small molecule compounds that upregulate eGFP-tagged delta133p53alpha (in N-terminal) cells. (AID 2060322);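 note: series mostly up to about 56 µM; 0% = DMSO vehicle and 100% = reference activator; nearly all actives have a fitted effect of over 75% in size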
Conditions: NCI-H358 eGFP-delta133p53alpha fluorescence, 24 h; activation: stronger effect = higher value
Outline: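 NCI-H358 cells pre-induced 24 h with 10 ng/ml doxycycline for eGFP-delta133p53alpha, plated dox-free and exposed 24 h at 37C to titrated compounds. Fixed, Hoechst-stained; gated GFP peak intensity by laser scanning cytometry, normalized to DMSO (0%) and 57.5 uM 5-azacytidine (100%).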

Structure (SMILES)	activation
OCCc1ccccc1	1.69% (inactive)
CC(C)c1cc2c(cc1S(=O)(=O)O)[C@@]1(C)CCC[C@@](C)(C(=O)O)[C@@H]1CC2	-22% (inactive)
CCCCCCCCCCCCCCCC(=O)O	-13.4% (inactive)
CC(O)CCCCn1c(=O)c2c(ncn2C)n(C)c1=O (stereo not given)	-16.4% (inactive)
O=c1ccc2ccccc2o1	9.21% (inactive)
NC(CS)C(=O)O (stereo not given)	-24.3% (inactive)
CSc1nc2cc(Oc3cccc(Cl)c3Cl)c(Cl)cc2[nH]1	-40.2% (inactive)
CCN(CC)CCN	-0.837% (inactive)
Cc1ccc(O)c([C@H](CCN(C(C)C)C(C)C)c2ccccc2)c1	10.7% (inactive)
NC(=O)[C@@H]1CSSCCC(=O)N[C@@H](CCCCN=C(N)N)C(=O)NCC(=O)N[C@@H](CC(=O)O)C(=O)N[C@@H](Cc2c[nH]c3ccccc23)C(=O)N2CCC[C@H]2C(=O)N1 ([Mpa][hArg]GDWPC-NH2; disulfide 1-7)	2.82% (inactive)
CC=C(C(=CC)c1ccc(O)cc1)c1ccc(O)cc1	-4.09% (inactive)
CC(C)(c1ccc(O)cc1)c1ccc(O)cc1	-17.5% (inactive)
COc1cccc(N(C)C(=S)Oc2ccc3c(c2)CCCC3)n1	25.4% (inactive) and -4.03% (inactive)
O=C1CN(/N=C/c2ccc([N+](=O)[O-])o2)C(=O)N1	-7.53% (inactive)
OC[C@H]1O[C@@H](O[C@H]2[C@@H](O)[C@@](O)(CO)O[C@@H]2CO)[C@H](O)[C@@H](O)[C@@H]1O	0.771% (inactive)
